# Experiments:
# Test in all cases: pooled miR-30 sensor sort-seq; sequence = guide strand
# Conditions in all cases: shRNA
# DMXL1 = target: DMXL1
# DMKN = target: DMKN
# DMRT3 = target: DMRT3
# DMRTC2 = target: DMRTC2
# DNAJC13 = target: DNAJC13
# DNMT3L = target: DNMT3L
# DPRX = target: DPRX
# DUSP5 = target: DUSP5
# DUSP3 = target: DUSP3
# EAPP = target: EAPP
# Also: reference of the scale not given here.
sequence,measurement,setting,value
TAATTCTTGCTTTACCTCCAGG,sensor-assay potency score (higher = more potent),DMXL1,-0.447
TAACATTTCCATAAGACGCTGC,sensor-assay potency score (higher = more potent),DMXL1,0.508
TTGTTGTCACCATTGCTGCCAC,sensor-assay potency score (higher = more potent),DMKN,-0.584
TACTCTTTGCCACATCTGGGGA,sensor-assay potency score (higher = more potent),DMRT3,-0.96
TTGTGACACTCGCAAGCCTGGA,sensor-assay potency score (higher = more potent),DMRTC2,-1.29
TCTGAGGGACCAGATGTCCGGG,sensor-assay potency score (higher = more potent),DMRTC2,-1.06
TTGCAACAGAACCACTTCCTTT,sensor-assay potency score (higher = more potent),DMRT3,-0.544
TAGACTCTCAGGTTCTGCGGAA,sensor-assay potency score (higher = more potent),DMRT3,-0.423
TTCTACATTATACCAAACCTTC,sensor-assay potency score (higher = more potent),DMXL1,-0.955
TTTGTCACTGAAGACCTCTGTA,sensor-assay potency score (higher = more potent),DMRT3,0.155
TAGTTCTGATCGGCTCTGCCTG,sensor-assay potency score (higher = more potent),DMKN,-0.576
TTGTAGTTCTGATCGGCTCTGC,sensor-assay potency score (higher = more potent),DMKN,0.13
TCAGAGTTGAGTGTGTGCGGGG,sensor-assay potency score (higher = more potent),DMRTC2,-0.0492
TCGAATGACATCTTCTGCCTGT,sensor-assay potency score (higher = more potent),DMKN,0.442
TTGACACAAATGGACACCCATC,sensor-assay potency score (higher = more potent),DMRT3,-1.32
ACACATTTGTGACACTCGCAAG,sensor-assay potency score (higher = more potent),DMRTC2,-1.72
TTTGACACAAATGGACACCCAT,sensor-assay potency score (higher = more potent),DMRT3,0.206
TACATTAACCTGACAAAGCTTA,sensor-assay potency score (higher = more potent),DMRT3,0.0811
TTTAACACTATGACATACTGAT,sensor-assay potency score (higher = more potent),DMXL1,0.376
TTTCTAAATAGTATCTACTTAA,sensor-assay potency score (higher = more potent),DMXL1,-0.599
TACATTGACATTACACATGTTT,sensor-assay potency score (higher = more potent),DMRT3,-0.269
TTGTTGTTGTCACCATTGCTGC,sensor-assay potency score (higher = more potent),DMKN,-0.932
TTGGATTTAAAATTCTTCCAGA,sensor-assay potency score (higher = more potent),DMKN,0.603
TTATTTGAAAATTAGGATGGGA,sensor-assay potency score (higher = more potent),DMXL1,0.431
TTTTCTATAATTCTGAATCAGA,sensor-assay potency score (higher = more potent),DMXL1,-0.788
TTTTCTACTTCTTTCTTCCAGG,sensor-assay potency score (higher = more potent),DNAJC13,-0.404
TATGCAATAAGATCTCTGCCTG,sensor-assay potency score (higher = more potent),DNMT3L,-0.0706
TCTTAGTGAACATGGTTCGTTT,sensor-assay potency score (higher = more potent),DPRX,-0.457
TAGTGTAGGTGGGTCGCGCAGG,sensor-assay potency score (higher = more potent),DUSP5,-0.939
TTCTTTTGAGCCAAAGCCTGGT,sensor-assay potency score (higher = more potent),DUSP3,-0.51
TTAAAAACAAAAATCACAGTTG,sensor-assay potency score (higher = more potent),DUSP5,0.309
TTTACATCCACGCAACACTCAG,sensor-assay potency score (higher = more potent),DUSP5,-1.07
TAGATGATTCACTTTCTCCGGT,sensor-assay potency score (higher = more potent),EAPP,0.266
TGTAGCTGACATTTACCACTGG,sensor-assay potency score (higher = more potent),DUSP5,0.536
TTCCCTGACACAGTCAATGAAG,sensor-assay potency score (higher = more potent),DUSP5,-1.14
TCTCACTCTCAATCTTCTCTTG,sensor-assay potency score (higher = more potent),DUSP5,-0.536
TGAGGTTGAACTCCTGTGTGTC,sensor-assay potency score (higher = more potent),DUSP3,0.0433
TTGACGTTGAGCGAGCCGCGCA,sensor-assay potency score (higher = more potent),DUSP5,-0.861
TTCTGCTGAGCTCTGAGACTGT,sensor-assay potency score (higher = more potent),DUSP5,-0.115
TAGTTTCTGCAGCTTGGGGATG,sensor-assay potency score (higher = more potent),DUSP3,-1.37
TTGTAGTGTAGGTGGGTCGCGC,sensor-assay potency score (higher = more potent),DUSP5,-0.607
TTGTAGAAGTTGGCATTGGTGT,sensor-assay potency score (higher = more potent),DUSP3,-0.415
TAGCTGACATTTACCACTGGTT,sensor-assay potency score (higher = more potent),DUSP5,-0.934
TTGGCGAGGAACTCGCACTTGG,sensor-assay potency score (higher = more potent),DUSP5,-0.725
TACAGTAGTCAGCACATGCTGT,sensor-assay potency score (higher = more potent),DUSP5,-0.0745
TTTGAGGAAGTAGACCCGCGGG,sensor-assay potency score (higher = more potent),DUSP5,-0.969
TTGGTCACCTGTACTGCTCTGT,sensor-assay potency score (higher = more potent),EAPP,0.00284
TTCCACATCTGTCTCTGCCTTC,sensor-assay potency score (higher = more potent),EAPP,0.205
TCATCGTAGTACCTTGTCGGAG,sensor-assay potency score (higher = more potent),EAPP,-1.04
TTTCTTCCACATCTGTCTCTGC,sensor-assay potency score (higher = more potent),EAPP,-0.196
TTCTGCCGCATCATGAGGTAGG,sensor-assay potency score (higher = more potent),DUSP3,-0.351
TTTATATCTTAGAACCTCCTCT,sensor-assay potency score (higher = more potent),EAPP,0.652
TTGAGTGGGTAGGCACCGGTGC,sensor-assay potency score (higher = more potent),DUSP5,-0.999
ATTGGTGTTGACGTGCATGAAG,sensor-assay potency score (higher = more potent),DUSP3,-1.24
TAGAAAGTCTCATATCCCCCTT,sensor-assay potency score (higher = more potent),DUSP5,-0.306
TAGCGCGCCGACACCGCGCCGC,sensor-assay potency score (higher = more potent),DUSP5,-0.777
TTCATAAGGTAAGCCATGCAGA,sensor-assay potency score (higher = more potent),DUSP5,-0.386
TATTGCTTCTTGAAAGTGGGAG,sensor-assay potency score (higher = more potent),DUSP5,0.394
TTCAAAGTAAGCGCTGAGGTTG,sensor-assay potency score (higher = more potent),DUSP3,-0.662
TTGAGGAAGTAGACCCGCGGGC,sensor-assay potency score (higher = more potent),DUSP5,-0.647
